SMILES strings stand for the structures. Where “and” joins values, the source holds several entries; their conditions need not be identical. Identical values can stand only once. Records with an inconclusive call do not appear. A call without a number means that no potency is given here. Calls of active or inactive are those of the source. Calls follow the shape of the dose curve; as a rule, active = well fitted cell-killing curve with a large enough effect in the repeat runs; inconclusive = weak or mixed curves; inactive = flat fitted curve, though single readings scatter.
Potency is read from the fitted curve at half-maximal effect.

A short description of this experiment: qHTS RealTime-Glo MT Cell Viability Assay in HepG2 cells - 16 hour (AID 1224885). Also: nearly all actives have a fitted effect of over 50% in size. Particulars: RealTime-Glo luminescence; series mostly up to 76.8 µM. The source says:
U.S. Tox21 Program National Center for Advancing Translational Sciences [NCATS] NIH Chemical Genomics Center [NCGC] U.S. Environmental Protection Agency [EPA] National Institutes of Environmental Health Sciences [NIEHS] National Toxicology Program [NTP] U.S. Food and Drug Administration [FDA] Tox21 Assay Overview: Measure of cell viability is critical in the cell-base assay. Analysis of cell viability is necessary for the characterization of cell responses to cytotoxic drugs and environmental stress. A RealTime-Glo MT Cell Viability Assay to monitor cell viability in real time of continues cell culture during 40 hours of compound treatment was used to screen Tox21 10K library compounds in HepG2 cells. The RealTime-Glo MT Cell Viability Assay is a nonlytic, homogeneous, bioluminescent method to measure cell viability in real time using a simple, plate-based method. The assay involves adding NanoLuc luciferase and a cell-permeant prosubstrate to cells in culture. Viable cells reduce the proprietary prosubstrate to generate a substrate for NanoLuc luciferase. This substrate diffuses from cells into the surrounding culture medium, where it is rapidly used by the NanoLuc Enzyme to produce a luminescent signal. The signal correlates with the number of viable cells, making the assay well suited for cytotoxicity studies.
Tox21 Assay Protocol Summary: The mixture of HepG2 cell suspension and reagents were dispensed at 600cells/6 ul/well in 1536-well tissue culture treated black solid bottom plates using a Multidrop dispenser. After the assay plates were incubated at a 37 C/5% CO2 incubator for 5 hours, 23 nL of compounds dissolved in DMSO, positive and negative controls was transferred to the assay plate by a pintool work station. The plates were incubated at 37 C for 40 hours. The luminescence intensity were measured at 0h, 8h, 16h, 24h, 32h and 40h time points using ViewLux plate reader during compound treatment.
On the technique in general: qHTS replaces the single test concentration by a dilution series.
With `CCOS(=O)(=O)OCC`, the Potency result is “inactive”.

For `CCCCCCCCCCCCCl`, the Potency result was “inactive”.

For the compound `CCCCCCCC[N+](C)(CCCCCCCC)CCCCCCCC`, the Potency is 15.5 µM (active) and 21.9 µM (active) and 13.8 µM (active).

`Nc1ccc([N+](=O)[O-])cc1N`: the Potency entry was “inactive”.

On to `CN(C)c1nc(=O)n(C2CCCCC2)c(=O)n1C`, for which the Potency entry was “inactive”.

Consider `Clc1cccc(Cl)c1`, for which the Potency entry is “inactive”.

On to `CC1(C)C(C(=O)OC(C#N)c2cccc(Oc3ccccc3)c2)C1(C)C` (stereo not given), for which the Potency entry is “inactive”.

For the compound `C[N+](C)(C)CC(=O)[O-]`, the Potency result is “inactive”.

On to `Clc1ccc(C(Cl)(Cl)Cl)cc1`, for which the Potency result is “inactive”.

On to `O=S(=O)(O)C(F)(F)C(F)(F)C(F)(F)C(F)(F)C(F)(F)C(F)(F)C(F)(F)C(F)(F)F`, for which the Potency result was “inactive”.

On to `Clc1ccccc1-c1nnc(-c2ccccc2Cl)nn1`, for which the Potency result was “inactive”.

For `C=C(C)C#N`, the Potency result is “inactive”.

`CCC[CH2][Sn]([Cl])([CH2]CCC)[CH2]CCC`: the Potency was 2.19 µM (active) and 692 nM (active).

With `CCC[CH2][Sn]([Cl])([Cl])[CH2]CCC`, the Potency was 701 nM (active) and 616 nM (active).

Consider `CCCCOC(=O)COC(=O)c1ccccc1C(=O)OCCCC`, for which the Potency entry was “inactive”.

Turning to `C=CC(=O)OCC(CC)(COC(=O)C=C)COC(=O)C=C`, the Potency was 25.2 µM (active) and 13.8 µM (active).

Turning to `[CH3][Sn]([Cl])([Cl])[Cl]`, the Potency result was “inactive”.

With `N#CCCCCC#N`, the Potency entry is “inactive”.

Regarding `CC(C)(c1ccc(OCC2CO2)cc1)c1ccc(OCC2CO2)cc1` (stereo not given), the Potency result was “inactive”.

As to `CC(C)Nc1nc(Cl)nc(NC(C)C)n1`, the Potency result is “inactive”.

As for `Cl`, the Potency result was “inactive”.

Take `C[N+](C)(C)CC(=O)O`: the Potency entry was “inactive”.

Turning to `CNC(=O)Oc1cccc2c1OC(C)(C)C2`, the Potency result was “inactive”.

Consider `CN(C)c1ccccc1`, for which the Potency result was “inactive”.

Regarding `Cn1c(-c2ccccc2)cc(-c2ccccc2)[n+]1C`, the Potency result was “inactive”.

With `N#Cc1cccnc1`, the Potency entry is “inactive”.

`O=P(OCCCl)(OCCCl)OCCCl`: the Potency result was “inactive”.

`CCOC(=O)c1ccccc1N`: the Potency entry is “inactive”.

As for `CC(C)=CC1C(C(=O)OCN2C(=O)C3=C(CCCC3)C2=O)C1(C)C` (stereo not given), the Potency result is “inactive”.

For the compound `CCN(CC)C(=O)C(C)Oc1cccc2ccccc12` (stereo not given), the Potency entry was “inactive”.

Consider `COC(=O)Nc1nc2ccccc2[nH]1`, for which the Potency result is “inactive”.

As for `COP(=S)(OC)SCn1nnc2ccccc2c1=O`, the Potency entry is “inactive”.

As for `OC(c1ccc(Cl)cc1)(c1cncnc1)c1ccccc1Cl` (stereo not given), the Potency was 39.6 µM (active).

As for `COP(=O)(NC(C)=O)SC` (stereo not given), the Potency result was “inactive”.

`O=C(O)CF`: the Potency entry is “inactive”.

As for `CC(C)=CC1C(C(=O)OCc2cccc(Oc3ccccc3)c2)C1(C)C` (stereo not given), the Potency result is “inactive”.

As for `NN=C(N)N`, the Potency entry was “inactive”.

`CC[n+]1c(-c2ccccc2)c2cc(N)ccc2c2ccc(N)cc21`: the Potency result was “inactive”.

With `CCOP(=S)(OCC)OP(=S)(OCC)OCC`, the Potency entry is “inactive”.

With `O=[N+]([O-])c1ccc(Nc2ccccc2)cc1`, the Potency result was “inactive”.

The values are drawn from PubChem BioAssay (Tox21).
